Reference: PubChem BioAssay AID1209 (Sanford-Burnham Center for Chemical Genomics, 2008)
The whole screen tested about 190,000 compounds, of which about 810 (0.43%) were called active. The sample as a whole holds a higher share of actives than the screen did. A number with no mark means an inactive call. Cut-off read from the data, not from the text of the source: active = inhibition above about 50%; inactive = the rest.

What follows are compounds tested against Mannose-6-phosphate isomerase (Homo sapiens) (UniProt P34949) (assay: MPI enzyme activity inhibition – biochemical, fluorescence intensity, coupled assay, primary screen (AID 1209;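 note: plate controls were DMSO vehicle for no effect and wells lacking substrate for full effect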)). Conditions: purified PMI enzyme, at 20 µM, active compounds read high.
Mannose-6-phosphate isomerase (Homo sapiens), sequence (P34949 whole entry, looked up): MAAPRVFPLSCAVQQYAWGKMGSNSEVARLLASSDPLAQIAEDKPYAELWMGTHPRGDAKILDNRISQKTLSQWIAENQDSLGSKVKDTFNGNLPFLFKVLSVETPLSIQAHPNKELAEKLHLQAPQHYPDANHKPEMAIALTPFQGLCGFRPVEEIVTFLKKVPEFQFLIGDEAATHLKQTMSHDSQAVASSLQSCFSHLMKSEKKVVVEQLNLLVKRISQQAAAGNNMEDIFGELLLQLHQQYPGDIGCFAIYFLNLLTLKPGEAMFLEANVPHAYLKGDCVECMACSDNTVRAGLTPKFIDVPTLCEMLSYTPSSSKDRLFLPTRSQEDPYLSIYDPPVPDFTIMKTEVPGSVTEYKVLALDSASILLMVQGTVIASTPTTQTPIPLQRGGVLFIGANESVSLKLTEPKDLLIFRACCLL

**Q.** `CCOc1ccccc1CN1CCN(S(=O)(=O)CC)CC1` was tested. Which inhibition did it give?
**A.** The inhibition was 3.5%.

**Q.** How did the inhibition turn out when `O=C(C[n+]1cccc(CO)c1)Nc1nc2ccccc2s1` was run?
**A.** The inhibition was -3.4%.

**Q.** How did the inhibition turn out when `Cc1cc2c(cc1C)N(C(=O)CSc1nncn1C)C(C)(C)c1ssc(=S)c1-2` was run?
**A.** The inhibition was 10.4%.

**Q.** For `COC(=O)[C@@H](N)Cc1ccc(O)cc1`, which inhibition is on record?
**A.** The inhibition was 2.6%.

**Q.** For `S=c1[nH]c2ccc(Cl)cc2[nH]1`, which inhibition is on record?
**A.** The inhibition was 50.2% (active).

**Q.** With `O=C(NCc1ccccc1)NCC12CC3CC(CC(C3)C1)C2` as the compound, how does the inhibition read?
**A.** The inhibition was 1.8%.

**Q.** With `CCOc1ccc(OCC(=O)OCn2c(SC)nnc(C)c2=O)cc1` as the compound, how does the inhibition read?
**A.** The inhibition was 15.9%.

**Q.** With `CC(O)[C@@H](C(=O)N1CCNCC1)n1cc(CCCCN)nn1` (stereo partly drawn) as the compound, how does the inhibition read?
**A.** Its inhibition is 4%.

**Q.** How did the inhibition turn out when `CCOc1cccc(N2C(=O)CC(N(CCc3ccc(OC)c(OC)c3)C(=O)CC)C2=O)c1` (stereo not drawn) was run?
**A.** Its inhibition is 57% (active).

**Q.** Which inhibition does the source give for `CCOC(=O)N/C(N)=N/c1nc2ccccc2s1` here?
**A.** The inhibition was 3.7%.

**Q.** Which inhibition does the source give for `CCc1ccccc1N1CSC2=C(C#N)C(c3cc(OC)c(OC)cc3OC)CC(=O)N2C1` (stereo not drawn) here?
**A.** Its inhibition is 46%.

**Q.** For `Cc1cc(F)ccc1S(=O)(=O)N1CCCOC1CNC(=O)C(=O)NCc1ccco1` (stereo not drawn), which inhibition is on record?
**A.** The inhibition was -3.1%.

**Q.** How did the inhibition turn out when `Cc1cc(C(=O)Nc2cccc3ccccc23)n(-c2ccccc2)n1` was run?
**A.** The inhibition was -11.6%.

**Q.** Which inhibition does the source give for `COc1cccc(CNCCN2CCOCC2)c1OC` here?
**A.** Its inhibition is 0.5%.

**Q.** For `COCCN=C1Sc2nc3c(C)cccc3cc2CN1Cc1ccco1`, which inhibition is on record?
**A.** Its inhibition is 51% (active).

**Q.** For `CN=c1scc(-c2cccs2)n1/N=C/c1ccccc1O`, which inhibition is on record?
**A.** Its inhibition is 5.2%.

**Q.** `C=CCn1sc(N)c(C(=O)OCC)c1=S` was tested. Which inhibition did it give?
**A.** Its inhibition is -8%.

**Q.** With `CCOC(=O)CSc1nc(C(C)(C)C)cc(C(F)(F)F)c1C#N` as the compound, how does the inhibition read?
**A.** Its inhibition is 5.9%.

**Q.** With `CN1C(=O)C(Cl)(Cl)C(=O)c2ccccc21` as the compound, how does the inhibition read?
**A.** The inhibition was 77.4% (active).

**Q.** With `NC1=NC2CS(=O)(=O)CC2S1` (stereo not drawn) as the compound, how does the inhibition read?
**A.** The inhibition was 2.4%.

**Q.** For `Cc1cc(C(=O)N/N=C/c2cc(N=Nc3ccccc3)ccc2O)n[nH]1`, which inhibition is on record?
**A.** Its inhibition is 4.9%.

**Q.** `CC(=O)Nc1cccc(Oc2ncnc3scc(-c4ccc(C(C)C)cc4)c23)c1` was tested. Which inhibition did it give?
**A.** The inhibition was 12.9%.

**Q.** `COC(=O)c1ccc(NC(=O)CSc2nnc(C)n2-c2ccccc2)cc1` was tested. Which inhibition did it give?
**A.** Its inhibition is 9.9%.

**Q.** `CCOC(=O)c1sc(NC(=O)CSc2nnc(Cc3ccccc3)o2)c(C#N)c1C` was tested. Which inhibition did it give?
**A.** The inhibition was 72.4% (active).

**Q.** `Cc1sc2c3ccsc3ccc2[n+]1C` was tested. Which inhibition did it give?
**A.** Its inhibition is -2.6%.

**Q.** With `CCCCCNC(=O)c1ccc2c(=O)[nH]c3c(C(=O)NCC4CCCO4)sc(=S)n3c2c1` (stereo not drawn) as the compound, how does the inhibition read?
**A.** The inhibition was 10.4%.

**Q.** How did the inhibition turn out when `CN1CCc2c(C#N)c(N3CCCCC3)nc(NCc3ccccc3)c2C1` was run?
**A.** Its inhibition is 26.6%.

**Q.** With `CCOC(=O)C1CCN(Cc2c(O)ccc3ccccc23)CC1` as the compound, how does the inhibition read?
**A.** The inhibition was 28.5%.

**Q.** `NNC(=O)c1cccc(O)c1` was tested. Which inhibition did it give?
**A.** The inhibition was 10%.

**Q.** `Cc1nc(SC(C(=O)c2ccccc2)c2ccccc2)n[nH]1` (stereo not drawn) was tested. Which inhibition did it give?
**A.** Its inhibition is 2%.

**Q.** How did the inhibition turn out when `NC1=NC(=O)/C(=C\c2ccc(O)c([N+](=O)[O-])c2)S1` was run?
**A.** The inhibition was -3.7%.

**Q.** For `Cc1ccc(N2C(=O)CC(SCC(=O)Nc3ccc(S(N)(=O)=O)cc3)C2=O)cc1` (stereo not drawn), which inhibition is on record?
**A.** Its inhibition is 16.8%.

**Q.** Which inhibition does the source give for `Cc1[nH]n(-c2ccccc2)c(=O)c1C=Nc1ccc(S(=O)(=O)N(C)C)cc1` here?
**A.** The inhibition was -3.8%.

**Q.** For `Clc1ccccc1-c1nn2c(COc3ccccc3)nnc2s1`, which inhibition is on record?
**A.** Its inhibition is 9.4%.

**Q.** Which inhibition does the source give for `O=c1[nH]c(-c2ccncc2)nc2ccccc12` here?
**A.** The inhibition was 71.3% (active).

**Q.** `Cc1cccc(NCc2ccc(O)c3ncccc23)c1C` was tested. Which inhibition did it give?
**A.** Its inhibition is 60.4% (active).

**Q.** With `Cc1ccc(S(=O)(=O)/N=C2/C=C(Sc3ncn[nH]3)C(=O)c3ccccc32)c(C)c1` as the compound, how does the inhibition read?
**A.** Its inhibition is 101% (active).

**Q.** For `Cc1cccc(NC(=O)CC2S/C(=N/c3nccs3)N(C)C2=O)c1` (stereo not drawn), which inhibition is on record?
**A.** Its inhibition is -1.9%.

**Q.** `O=C(COc1ccccc1Cl)NC(=S)Nc1ccc(CN2CCOCC2)cc1` was tested. Which inhibition did it give?
**A.** Its inhibition is 17.4%.

**Q.** With `CCOC(=O)c1cccc(C(=O)OCC)n1` as the compound, how does the inhibition read?
**A.** The inhibition was 7.8%.

**Q.** With `COc1cc(C(=O)NCc2ccccc2)cc(Br)c1OC` as the compound, how does the inhibition read?
**A.** The inhibition was 1.2%.

**Q.** `Cc1[nH]n(-c2cccc3ccccc23)c(=O)c1C=Nc1ccc2[nH]c(=O)[nH]c2c1` was tested. Which inhibition did it give?
**A.** The inhibition was 14.6%.

**Q.** For `CCCNc1nc2c(c(=O)n(C)c(=O)n2C)n1Cc1ccc(F)cc1`, which inhibition is on record?
**A.** The inhibition was 15.7%.

**Q.** `O=C(CCN1C(=O)C2CC=C(Cl)CC2C1=O)NC1CCCCC1` (stereo not drawn) was tested. Which inhibition did it give?
**A.** The inhibition was -7.8%.

**Q.** `Nc1ccc(S(=O)(=O)NC2(C(F)(F)F)NC(=O)N(c3ccccc3Cl)C2=O)cc1` (stereo not drawn) was tested. Which inhibition did it give?
**A.** Its inhibition is 3.9%.

**Q.** `CCOC(=O)c1sc(/N=C/N(C)C)nc1C` was tested. Which inhibition did it give?
**A.** Its inhibition is -4.1%.

**Q.** Which inhibition does the source give for `CC(C)=C1SC(N2CCN(c3ccc(Cl)cc3)CC2)=NC1=O` here?
**A.** The inhibition was 0.9%.

**Q.** How did the inhibition turn out when `COc1cccc(/C=N/NC(=O)Cn2ccnc2C)c1` was run?
**A.** Its inhibition is 14.6%.

**Q.** `CC1=NC(C)(C)Cc2ccccc21` was tested. Which inhibition did it give?
**A.** Its inhibition is 7.7%.

**Q.** For `CCOc1cccc(CNc2ccc(O)cc2)c1OCc1ccccc1Cl`, which inhibition is on record?
**A.** Its inhibition is 28.5%.

**Q.** For `O=C(Nc1nccs1)NC1CCCCC1`, which inhibition is on record?
**A.** The inhibition was -3%.

**Q.** With `Cc1ccc(NC(=O)NC2C(NC(=O)Nc3ccc(C)cc3)N(C)C(=O)N2C)cc1` (stereo not drawn) as the compound, how does the inhibition read?
**A.** The inhibition was 9.5%.

**Q.** Which inhibition does the source give for `CCCn1nnnc1NC(=O)c1ccc(C)cc1Cl` here?
**A.** The inhibition was 54.4% (active).

**Q.** For `Cc1ncc(C[n+]2csc(CCOC(=O)CC34CC5CC(CC(C5)C3)C4)c2C)c(N)n1`, which inhibition is on record?
**A.** The inhibition was -0.1%.

**Q.** Which inhibition does the source give for `CCCN1CCCc2cc(CN)ccc21` here?
**A.** The inhibition was 50.7% (active).

**Q.** Which inhibition does the source give for `CCC(C)(C)NC(=O)C(c1cccn1C)N(C(=O)Cn1nnc2ccccc21)c1ccccc1OC` (stereo not drawn) here?
**A.** The inhibition was -6.8%.

**Q.** With `Cc1ccc(N2C(=O)[C@@H]3[C@H](C2=O)C2c4ccccc4C=CN2[C@@H]3C(=O)c2ccco2)c(C)c1` (stereo partly drawn) as the compound, how does the inhibition read?
**A.** Its inhibition is -31.4%.

**Q.** `COC(=O)C1=C(C(=O)OC)SC(=C2C(=S)C(C)(C)N(C(=O)C(C)C)c3ccccc32)S1` was tested. Which inhibition did it give?
**A.** Its inhibition is 68% (active).
